This is a sample that favours compounds with a hit; in the whole collection about 2.2% have one here.
KLF5 inhibitor = inhibitors of KLF5 expression; DLD-1 KLF5 promoter-luciferase reporter, luminescence; inhibition, % at 5 µM; 290,000 compounds, 0.23% hits; AID 1700;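 active = inhibition above a per-plate limit of that plate's mean compound inhibition plus 3 SD, cut at about 60% in these data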;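 also: 0% = DMSO wells and 100% = LY294002 at 200 µM; higher means less KLF5 promoter-driven luciferase light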
Ba/F3 V617F tox = loss of viability in JAK2V617F-driven Ba/F3 cells. Ba/F3 EpoR-JAK2V617F viability, ATP luminescence. inhibition, % at 5.6 µM. 220,000 compounds, 1.1% hits. AID 1446;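 active = inhibition above the campaign mean plus 3 SD over all tested compounds, cut at about 24% in these data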;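 also: cytokine-independent growth of Ba/F3 cells driven by EpoR plus mutant JAK2; 0% = DMSO-treated cells and 100% = JAK inhibitor I control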
IEC-6 tox-1 = counter-screen for KLF5 inhibitors: cytotoxicity in IEC-6 cells. IEC-6 cytotoxicity, luminescence viability. inhibition, % at 5 µM. 290,000 compounds, 0.78% hits. AID 1825;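 also: 0% = plate median of test compound wells and 100% = cytotoxic reference compound wells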
aSyn UTR inh = MLPCN primary screen, SNCA 5' untranslated region. alpha-synuclein 5'UTR reporter, inhibitor activity. inhibition, % (tested at 7.5 µM). 300,000 compounds, 0.82% hits. AID 1813; in the data active = inhibition above about 60%;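 also: H4 neuroglioblastoma cells stably carrying SNCA 5'UTR luciferase fusion; 0% = DMSO wells and 100% = positive control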
APP transl inh = APP translation inhibition | AID 1285 | 190,000 compounds, 0.82% hits | inhibition, % at 2 µM | SH-SY5Y APP 5'UTR-luciferase reporter, luminescence;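 active = inhibition above a set limit, derived from the sample mean plus 3 SD, cut at about 45% in these data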
BaF3 tox = parental Ba/F3 viability inhibition as JAK2V617F counter-screen. CellTiter-Glo ATP luminescence. inhibition, % at 5.6 µM. 220,000 compounds, 1.1% hits. AID 1486;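 active = inhibition above a per-campaign cutoff, the mean inhibition of all tested compounds plus 3 SD, cut at about 27% in these data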;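 also: 0% = DMSO wells and 100% = JAK Inhibitor I control wells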
KLF5 inh confirm = KLF5 inhibition, confirmation assay. shares compounds with KLF5 inhibitor. 610 compounds, 79% hits. DLD-1 KLF5 promoter firefly luciferase reporter, luminescence. inhibition, % at 4 µM. AID 1834;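 active = inhibition above a set limit taken from the earlier primary screen, cut at about 63% in these data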;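 also: 0% = DMSO wells and 100% = LY294002 at 200 µM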
IEC-6 tox-2 = kills rat IEC-6 cells in KLF5 counter-screen. 610 compounds, 56% hits. IEC-6 rat intestinal cells, viability luminescence. shares compounds with KLF5 inhibitor. inhibition, % at 4 µM; in the data active = inhibition above about 23%;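 also: cells exposed to compounds for 48 hours before viability read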
IEC-6 tox confirm = confirmation of cytotoxic compounds in rat IEC-6 intestinal epithelial cells; 1,900 compounds, 63% hits; inhibition, % at 5 µM; shares compounds with IEC-6 tox-1; IEC-6 rat intestinal epithelial viability, luminescence; AID 1907;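 also: 0% = vehicle and 100% = reference cytotoxic drug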
* = called active by the depositor. Rule as the data show it, unless noted: active = inhibition above about 22%; inactive = the rest.

Results for C(=N\Nc1nc2ccccc2[nH]1)/c1ccc2ncccc2c1 ?
KLF5 inhibitor: 62*; Ba/F3 V617F tox: 90*; IEC-6 tox-1: 95*; aSyn UTR inh: 95*; BaF3 tox: 96*; KLF5 inh confirm: 57; IEC-6 tox-2: 90*; IEC-6 tox confirm: 85*

Results for CCn1c(SCC(=O)Nc2ccccc2F)nnc1-c1ccoc1C ?
KLF5 inhibitor: -8; IEC-6 tox-1: -2; aSyn UTR inh: -15

How did Cc1[nH]c(=S)[nH]c(=O)c1CCOc1ccccc1 do in these assays?
KLF5 inhibitor: -32; Ba/F3 V617F tox: 0; IEC-6 tox-1: -9; aSyn UTR inh: 7; APP transl inh: -13; BaF3 tox: 3

What do the screens show for `CCOC(=O)c1[nH]c2c(c1C)C(=O)CC(c1ccc(OC)c(OC)c1)C2` (centres undefined)?
KLF5 inhibitor: -12; Ba/F3 V617F tox: -2; IEC-6 tox-1: 3; aSyn UTR inh: -20; APP transl inh: 44; BaF3 tox: 2

Results for COc1ccc(CN=C(N)N=C(N)N)cc1Cl ?
KLF5 inhibitor: -21; Ba/F3 V617F tox: 4; IEC-6 tox-1: 0; aSyn UTR inh: -2; APP transl inh: -15; BaF3 tox: 22

What do the screens show for `COc1cc2c(c(OC)c1OC)-c1ccc(OC)c(=O)cc1[C@@H](NC(C)=O)CC2`?
KLF5 inhibitor: 79*; IEC-6 tox-1: 96*; aSyn UTR inh: 96*; KLF5 inh confirm: 88*; IEC-6 tox-2: 81*; IEC-6 tox confirm: 83*

Results for O=C(N/N=C\c1c(O)ccc2ccccc12)c1cncc(Br)c1 ?
KLF5 inhibitor: 70*; IEC-6 tox-1: 95*; aSyn UTR inh: 62*; KLF5 inh confirm: 86*; IEC-6 tox-2: 56*; IEC-6 tox confirm: 65*

How did Cc1cccc(/C=N/NC(=O)c2ccc3c(c2)OCCO3)c1O do in these assays?
KLF5 inhibitor: 70*; IEC-6 tox-1: 99*; aSyn UTR inh: 58; KLF5 inh confirm: 39; IEC-6 tox-2: 14; IEC-6 tox confirm: 18

Results for CC(/C=C/c1ccccc1)=N\NC(=O)c1cc(C)[nH]n1 ?
KLF5 inhibitor: -8; Ba/F3 V617F tox: 4; IEC-6 tox-1: 3; aSyn UTR inh: -12; APP transl inh: -5; BaF3 tox: 6

How did C/C(=N\NC(=O)c1nnn(-c2nonc2N)c1-c1ccccc1)c1ccccc1O do in these assays?
KLF5 inhibitor: 62*; IEC-6 tox-1: 96*; aSyn UTR inh: 60; KLF5 inh confirm: 85*; IEC-6 tox-2: 63*; IEC-6 tox confirm: 75*

Results for CCCOc1c(Br)cc(C(=O)OCC(=O)NC2CC2)cc1OC ?
aSyn UTR inh: 4

What do the screens show for `CCN(CC)CCn1c(=N)n(CC(O)COc2cccc(C)c2)c2ccccc21` (centres undefined)?
KLF5 inhibitor: -12; Ba/F3 V617F tox: 13; IEC-6 tox-1: 0; aSyn UTR inh: -37; APP transl inh: 0; BaF3 tox: 12

Results for CC1(C)CC(=O)c2cnc(NC(=O)CSC(=S)N3CCCCC3)nc2C1 ?
KLF5 inhibitor: 4; Ba/F3 V617F tox: -4; IEC-6 tox-1: -2; aSyn UTR inh: -3; BaF3 tox: -3

Results for CCN(CC)CCNC(=O)c1ccc2c(c1NCCO)C(=O)c1ccccc1C2=O ?
KLF5 inhibitor: 107*; Ba/F3 V617F tox: 96*; IEC-6 tox-1: 100*; aSyn UTR inh: 96*; BaF3 tox: 102*; KLF5 inh confirm: 89*; IEC-6 tox-2: 102*; IEC-6 tox confirm: 102*

What do the screens show for `COc1cc2c(cc1OC)C(C)N(C(=O)Nc1cc(C)cc(C)c1)CC2` (centres undefined)?
KLF5 inhibitor: 63*; IEC-6 tox-1: 76*; aSyn UTR inh: -38; KLF5 inh confirm: 80*; IEC-6 tox-2: 55*; IEC-6 tox confirm: 55*

Results for COc1ccc2[nH]c3c(c2c1)CCN1C(=O)N([C@@H](C)C(=O)NC2CCN(Cc4ccccc4)CC2)C(=O)[C@]31C ?
KLF5 inhibitor: -14; IEC-6 tox-1: -1; aSyn UTR inh: -14

What do the screens show for `CCC(=O)N(C1=C(NC)C(=O)c2ccccc2C1=O)C(C)C`?
KLF5 inhibitor: 76*; Ba/F3 V617F tox: 100*; IEC-6 tox-1: 3; aSyn UTR inh: -1; APP transl inh: 22; BaF3 tox: 102*; KLF5 inh confirm: 15; IEC-6 tox-2: 4

Results for CSc1cccc(NC(=O)C(=O)NCc2ccccc2)c1 ?
KLF5 inhibitor: -4; Ba/F3 V617F tox: -1; IEC-6 tox-1: -10; aSyn UTR inh: -14; BaF3 tox: 1

Results for Cc1cccc(-n2ncc3c2CCCC3NC(=O)CCN2Cc3ccccc3C2=O)c1C (centres undefined) ?
KLF5 inhibitor: -13; IEC-6 tox-1: -4; aSyn UTR inh: 8

How did Cc1cc(C(=O)Nc2ccccc2Cl)n(-c2ccccc2)n1 do in these assays?
KLF5 inhibitor: -36; IEC-6 tox-1: 1; aSyn UTR inh: 18

How did O=c1cc(-c2cccc(F)c2)[nH]c2ccccc12 do in these assays?
KLF5 inhibitor: 75*; Ba/F3 V617F tox: 78*; IEC-6 tox-1: 86*; aSyn UTR inh: 87*; APP transl inh: 94*; BaF3 tox: 78*; KLF5 inh confirm: 85*; IEC-6 tox-2: 60*; IEC-6 tox confirm: 57*

What do the screens show for `N#C/C(=C(\O)c1cc(Cl)sc1Cl)c1nc2ccccc2[nH]1`?
KLF5 inhibitor: -17; IEC-6 tox-1: -1; aSyn UTR inh: 7

What do the screens show for `NC(=O)c1nsc(C(=O)N(c2cccc(F)c2)C(C(=O)NCC2CCCO2)c2c[nH]c3ccccc23)c1N` (centres undefined)?
KLF5 inhibitor: 1; IEC-6 tox-1: -4; aSyn UTR inh: 5

Results for CCN(c1cccc(C)c1)S(=O)(=O)c1ccc(-c2cc(C)no2)s1 ?
KLF5 inhibitor: 72*; IEC-6 tox-1: 67*; aSyn UTR inh: 26; KLF5 inh confirm: 59; IEC-6 tox-2: 37*; IEC-6 tox confirm: 37*

What do the screens show for `CCCC1(C(=O)OC)NC(c2ccc(OC)cc2OC)C2C(=O)N(c3cccc(C(C)=O)c3)C(=O)C21` (centres undefined)?
KLF5 inhibitor: 1; IEC-6 tox-1: 3; aSyn UTR inh: 6

Results for COc1cc(C2=NOC(C(=O)NCc3ccc(F)cc3)C2)cc(OC)c1OC (centres undefined) ?
KLF5 inhibitor: 73*; Ba/F3 V617F tox: 79*; IEC-6 tox-1: 86*; aSyn UTR inh: 77*; APP transl inh: 95*; BaF3 tox: 78*; KLF5 inh confirm: 85*; IEC-6 tox-2: 65*; IEC-6 tox confirm: 55*

How did CCOC(=O)c1[nH]c2c(c1C)C(=O)CC(c1ccco1)C2 (centres undefined) do in these assays?
KLF5 inhibitor: 83*; Ba/F3 V617F tox: 87*; IEC-6 tox-1: 89*; aSyn UTR inh: 73*; APP transl inh: 96*; BaF3 tox: 88*; KLF5 inh confirm: 90*; IEC-6 tox-2: 66*; IEC-6 tox confirm: 63*

How did COc1cc(C(=O)N/N=C/C2CC=CCC2)cc(OC)c1OC (centres undefined) do in these assays?
KLF5 inhibitor: 64*; Ba/F3 V617F tox: 83*; IEC-6 tox-1: 90*; aSyn UTR inh: 108*; APP transl inh: 93*; BaF3 tox: 79*; KLF5 inh confirm: -13; IEC-6 tox-2: -6; IEC-6 tox confirm: 0

What do the screens show for `Cc1cc(Br)cc(Cl)c1OC(=O)c1ccncc1`?
KLF5 inhibitor: -32; IEC-6 tox-1: 4; aSyn UTR inh: -32
